# Key:
# Settings in all cases: concentration: 1 μM, replicates: in singlicate; n = 1
# PCTK2 = system: T1, PCTK2
# T1 construct: gene CDK17
# PCTK3 = system: T2, PCTK3
# T2 construct: gene CDK18
# PDGFRA = system: PDGFRA
# PDGFRB = system: PDGFRB
# PDPK1 = system: PDPK1
# PFTAIRE2 = system: PFTAIRE2
# PFTK1 = system: T3, PFTK1
# T3 construct: gene CDK14
# PHKG1 = system: PHKG1
# PHKG2 = system: PHKG2
# PIK3C2B = system: PIK3C2B
# 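Further: KINOMEscan kinase panel screen.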
smiles,measurement,setting,value
CCn1cnc2c(NCc3ccccc3)ncnc21 [SKF-96418],%Inh,PCTK2,0%
same,%Inh,PCTK3,0%
same,%Inh,PDGFRA,0%
same,%Inh,PDGFRB,0%
same,%Inh,PDPK1,0%
same,%Inh,PFTAIRE2,0%
same,%Inh,PFTK1,0%
same,%Inh,PHKG1,0%
same,%Inh,PHKG2,0%
same,%Inh,PIK3C2B,0%
CCNC(=O)/C=C/c1n[nH]c2cc(Sc3ccccc3C(=O)NC)ccc12,%Inh,PCTK2,0%
same,%Inh,PCTK3,10%
same,%Inh,PDGFRA,100%
same,%Inh,PDGFRB,99.9%
same,%Inh,PDPK1,6%
same,%Inh,PFTAIRE2,0%
same,%Inh,PFTK1,13%
same,%Inh,PHKG1,14%
same,%Inh,PHKG2,19%
same,%Inh,PIK3C2B,0%
N#CC1(c2cccc(C(=O)Nc3cccc(Oc4ccc5nc(NC(=O)C6CC6)sc5n4)c3)c2)CC1,%Inh,PCTK2,0%
same,%Inh,PCTK3,1%
same,%Inh,PDGFRA,99.7%
same,%Inh,PDGFRB,100%
same,%Inh,PDPK1,49%
same,%Inh,PFTAIRE2,0%
same,%Inh,PFTK1,9%
same,%Inh,PHKG1,0%
same,%Inh,PHKG2,19%
same,%Inh,PIK3C2B,0%
COc1cc(Nc2nccc(N3CCC(NS(=O)(=O)c4ccc(NC(C)=O)cc4)CC3)n2)cc(OC)c1OC [GSK1379825],%Inh,PCTK2,0%
same,%Inh,PCTK3,25%
same,%Inh,PDGFRA,6%
same,%Inh,PDGFRB,90%
same,%Inh,PDPK1,21%
same,%Inh,PFTAIRE2,0%
same,%Inh,PFTK1,5%
same,%Inh,PHKG1,0%
same,%Inh,PHKG2,0%
same,%Inh,PIK3C2B,0%
COC(=O)Nc1nc2ccc(Oc3ccc(CC(=O)Nc4cc(C(F)(F)F)ccc4F)cc3)cc2[nH]1 [GW680903],%Inh,PCTK2,0%
same,%Inh,PCTK3,30%
same,%Inh,PDGFRA,98.5%
same,%Inh,PDGFRB,100%
same,%Inh,PDPK1,0%
same,%Inh,PFTAIRE2,0%
same,%Inh,PFTK1,14%
same,%Inh,PHKG1,0%
same,%Inh,PHKG2,0%
same,%Inh,PIK3C2B,0%
Cl.O=C(Nc1ccc(Oc2ccc3[nH]c(NC(=O)c4ccco4)nc3c2)cc1)Nc1cc(C(F)(F)F)ccc1F [GW683134],%Inh,PCTK2,0%
same,%Inh,PCTK3,8%
same,%Inh,PDGFRA,92.6%
same,%Inh,PDGFRB,100%
same,%Inh,PDPK1,14%
same,%Inh,PFTAIRE2,27%
same,%Inh,PFTK1,14%
same,%Inh,PHKG1,0%
same,%Inh,PHKG2,0%
same,%Inh,PIK3C2B,100%
N#Cc1cnc2cc(-c3cnc(CNCCN4CCOCC4)s3)ccc2c1Nc1ccc(Oc2ccccc2)cc1 [GW664114],%Inh,PCTK2,11%
same,%Inh,PCTK3,18%
same,%Inh,PDGFRA,0%
same,%Inh,PDGFRB,24%
same,%Inh,PDPK1,0%
same,%Inh,PFTAIRE2,22%
same,%Inh,PFTK1,18%
same,%Inh,PHKG1,0%
same,%Inh,PHKG2,0%
same,%Inh,PIK3C2B,0%
CS(=O)(=O)c1cccc(CNc2nc(Nc3ccc4c(c3)CCC(=O)N4)ncc2C(F)(F)F)c1,%Inh,PCTK2,0%
same,%Inh,PCTK3,4%
same,%Inh,PDGFRA,15%
same,%Inh,PDGFRB,62%
same,%Inh,PDPK1,32%
same,%Inh,PFTAIRE2,14%
same,%Inh,PFTK1,10%
same,%Inh,PHKG1,0%
same,%Inh,PHKG2,3%
same,%Inh,PIK3C2B,0%
CNc1nccc(-c2ccc3c(N)n[nH]c3c2)n1 [GSK2206003],%Inh,PCTK2,19%
same,%Inh,PCTK3,18%
same,%Inh,PDGFRA,13%
same,%Inh,PDGFRB,77%
same,%Inh,PDPK1,62%
same,%Inh,PFTAIRE2,16%
same,%Inh,PFTK1,10%
same,%Inh,PHKG1,6%
same,%Inh,PHKG2,43%
same,%Inh,PIK3C2B,0%
COc1cc(Nc2ccnc3cc(-c4ccncc4)ccc23)cc(OC)c1OC.Cl [GW494610],%Inh,PCTK2,0%
same,%Inh,PCTK3,0%
same,%Inh,PDGFRA,73%
same,%Inh,PDGFRB,97.2%
same,%Inh,PDPK1,0%
same,%Inh,PFTAIRE2,12%
same,%Inh,PFTK1,0%
same,%Inh,PHKG1,15%
same,%Inh,PHKG2,0%
same,%Inh,PIK3C2B,0%
Cc1ccc(NC(=O)c2ccc(Cl)c(Cl)c2)cc1-c1ccc(C(=O)Nc2ccncc2)cc1 [GSK1398460],%Inh,PCTK2,0%
same,%Inh,PCTK3,25%
same,%Inh,PDGFRA,94.6%
same,%Inh,PDGFRB,100%
same,%Inh,PDPK1,27%
same,%Inh,PFTAIRE2,23%
same,%Inh,PFTK1,1%
same,%Inh,PHKG1,0%
same,%Inh,PHKG2,0%
same,%Inh,PIK3C2B,0%
O=C(O)C(F)(F)F.O=c1[nH]ccc2nc(N[C@@H]3CCNC3)nc(Nc3cc(Cl)cc(Cl)c3)c12 [GSK2188764],%Inh,PCTK2,22%
same,%Inh,PCTK3,25%
same,%Inh,PDGFRA,46%
same,%Inh,PDGFRB,94.8%
same,%Inh,PDPK1,76%
same,%Inh,PFTAIRE2,20%
same,%Inh,PFTK1,27%
same,%Inh,PHKG1,96.1%
same,%Inh,PHKG2,94.7%
same,%Inh,PIK3C2B,13%
Fc1cc(Cl)ccc1Nc1ccnc2cc(-c3ccc(CN4CCOCC4)o3)ccc12 [GW560109],%Inh,PCTK2,0%
same,%Inh,PCTK3,0%
same,%Inh,PDGFRA,99.6%
same,%Inh,PDGFRB,100%
same,%Inh,PDPK1,8%
same,%Inh,PFTAIRE2,12%
same,%Inh,PFTK1,0%
same,%Inh,PHKG1,13%
same,%Inh,PHKG2,0%
same,%Inh,PIK3C2B,0%
O=C1NC(=O)C(c2ccccc2Cl)=C1Nc1cccc(Cl)c1 [SB-342409],%Inh,PCTK2,0%
same,%Inh,PCTK3,31%
same,%Inh,PDGFRA,0%
same,%Inh,PDGFRB,13%
same,%Inh,PDPK1,13%
same,%Inh,PFTAIRE2,21%
same,%Inh,PFTK1,13%
same,%Inh,PHKG1,0%
same,%Inh,PHKG2,0%
same,%Inh,PIK3C2B,0%
CN(c1ccc(F)c(NC(=O)c2cccc(OC(C)(C)C#N)c2Cl)c1)c1ccc2nc(NC(=O)C3CC3)sc2n1,%Inh,PCTK2,0%
same,%Inh,PCTK3,0%
same,%Inh,PDGFRA,97.8%
same,%Inh,PDGFRB,100%
same,%Inh,PDPK1,36%
same,%Inh,PFTAIRE2,11%
same,%Inh,PFTK1,0%
same,%Inh,PHKG1,7%
same,%Inh,PHKG2,0%
same,%Inh,PIK3C2B,15%
Cc1ccc(NC(=O)c2ccnc(N3CCCCC3)c2)cc1-c1ccc(C(=O)NCC2CC2)cc1 [GW775610],%Inh,PCTK2,15%
same,%Inh,PCTK3,0%
same,%Inh,PDGFRA,59%
same,%Inh,PDGFRB,98.3%
same,%Inh,PDPK1,0%
same,%Inh,PFTAIRE2,19%
same,%Inh,PFTK1,0%
same,%Inh,PHKG1,0%
same,%Inh,PHKG2,0%
same,%Inh,PIK3C2B,18%
